Consider 25 molecules from PubChem BioAssay (NCATS).

Records with an inconclusive call do not appear. The source made the active and inactive calls. Calls follow the shape of the dose curve; as a rule, active = well fitted cell-killing curve with a large enough effect; inconclusive = small, poorly fitted or top-dose-only effect, or effect the other way; inactive = no such curve, though single readings can be large or run the other way.

A short description of experiment [1]: Quantitative High-Throughput drug screen in 47 multiple myeloma cell lines against the NCATS MIPE library collection: XG6_PLB cell viability assay (AID 1919865). Also: nearly all actives have a fitted effect of over 40% in size. Also: potency is read from the fitted curve at half-maximal effect. The method in brief: (§1)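 MIPE 4.0 approved/investigational drugs; 500 cells/well; 48 h 37 °C humidified 5% CO2; CTG luminescence readout; DMSO = 100%, media = 0% viability.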
Experiment [2] can be described thus: Quantitative High-Throughput drug screen in 47 multiple myeloma cell lines against the NCATS MIPE library collection: XG1_PLB cell viability assay (AID 1919866). Also: nearly all actives have a fitted effect of over 35% in size. Also: potency is read from the fitted curve at half-maximal effect. Put shortly: as §1
Experiment [3] is described as follows: Quantitative High-Throughput drug screen in 47 multiple myeloma cell lines against the NCATS MIPE library collection: VP6_DJ cell viability assay (AID 1919867). Also: nearly all actives have a fitted effect of over 40% in size. Also: potency is read from the fitted curve at half-maximal effect. Put shortly: as §1
The nature of experiment [4]: Quantitative High-Throughput drug screen in 47 multiple myeloma cell lines against the NCATS MIPE library collection: PE2_PLB cell viability assay (AID 1919869). Also: nearly all actives have a fitted effect of over 35% in size. Also: potency is read from the fitted curve at half-maximal effect. Put shortly:
as §1

Experiment [5] is described as follows: Quantitative High-Throughput drug screen in 47 multiple myeloma cell lines against the NCATS MIPE library collection: RPMI8226_ATCC cell viability assay (AID 1919871). Also: nearly all actives have a fitted effect of over 30% in size. Also: potency is read from the fitted curve at half-maximal effect. Put shortly: as §1
Experiment [6] can be described thus: Quantitative High-Throughput drug screen in 47 multiple myeloma cell lines against the NCATS MIPE library collection: OPM2_DSMZ cell viability assay (AID 1919872). Also: nearly all actives have a fitted effect of over 30% in size. Put shortly: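 We plated 500 myeloma cells per well, pinned in MIPE 4.0 compounds, and incubated for 48 hours at 37C. ATP was then quantified with CellTiter-Glo, with DMSO and media-only wells defining 100% and 0%.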

Experiment [7] in a line: Quantitative High-Throughput drug screen in 47 multiple myeloma cell lines against the NCATS MIPE library collection: KMS11_JCRBsus cell viability assay (AID 1919873). Also: nearly all actives have a fitted effect of over 50% in size. Also: potency is read from the fitted curve at half-maximal effect. The method in brief:
as §1

A short description of experiment [8]: Quantitative High-Throughput drug screen in 47 multiple myeloma cell lines against the NCATS MIPE library collection: PCM6_Riken cell viability assay (AID 1919870). Also: nearly all actives have a fitted effect of over 30% in size. Also: potency is read from the fitted curve at half-maximal effect. The method in brief: as §1
The nature of experiment [9]: Quantitative High-Throughput drug screen in 47 multiple myeloma cell lines against the NCATS MIPE library collection: UTMC2_PLB cell viability assay (AID 1919868). Also: nearly all actives have a fitted effect of over 55% in size. Also: potency is read from the fitted curve at half-maximal effect. The method in brief:
as §1

A short description of experiment [10]: Quantitative High-Throughput drug screen in 47 multiple myeloma cell lines against the NCATS MIPE library collection: U266_ATCC cell viability assay (AID 1919864). Also: nearly all actives have a fitted effect of over 35% in size. The method in brief:
as §1

`COCCCOc1ccnc(CS(=O)c2nc3ccccc3[nH]2)c1C` (configuration not stated): the Potency in [1] is 10.5 µM (active); in [3] it was 4.69 µM (active). The Potency entry in [2], in experiment [4], in [5], in experiment [6] and in [7] was “inactive” in each case.
For `O=C(NCC1CCCCN1)c1cc(OCC(F)(F)F)ccc1OCC(F)(F)F` (configuration not stated), the Potency in [1] is 3.32 µM (active); in experiment [2], 3.32 µM (active); in experiment [3] it was 3.72 µM (active); in experiment [4], 9.35 µM (active); in experiment [8] it was 4.69 µM (active); in experiment [7], 23.5 µM (active).
Turning to `Cc1c(C(=O)NN2CCCCC2)nn(-c2ccc(Cl)cc2Cl)c1-c1ccc(Cl)cc1`, the Potency is 26.4 µM (active) in [1], 26.4 µM (active) in [2], 20.9 µM (active) in [9] and 23.5 µM (active) in experiment [7].
For the molecule `Cc1nc(-c2ccc(OCC(C)C)c(C#N)c2)sc1C(=O)O`, the Potency result in [10], in [9], in [4], in experiment [8], in experiment [5] and in experiment [6] was “inactive” in each case. Besides, the Potency entry in experiment [7] was “inactive”.
`O=C(O)c1cccnc1Nc1cccc(C(F)(F)F)c1`: the Potency entry in experiment [1], in [2], in [9], in experiment [8], in experiment [5] and in [6] was “inactive” each time. Besides, in experiment [7], the Potency entry was “inactive”. Also, the Potency in [3] is 3.32 µM (active).
In the case of `C=C(c1ccc(C(=O)O)cc1)c1cc2c(cc1C)C(C)(C)CCC2(C)C`, the Potency result in experiment [10], in [8], in experiment [5] and in experiment [7] was “inactive” in each case.
Consider `CCOc1cc(CC(=O)N[C@@H](CC(C)C)c2ccccc2N2CCCCC2)ccc1C(=O)O`, for which the Potency result in experiment [1], in [2], in experiment [3], in [5], in [6] and in [7] was “inactive” each time.
Regarding `O=C(c1ccccc1)c1ccc2n1CCC2C(=O)O` (configuration not stated), the Potency in experiment [1] was 9.35 µM (active); in experiment [2], 9.35 µM (active); in experiment [9], 14.8 µM (active); in experiment [4], 9.35 µM (active); in experiment [8] it was 10.5 µM (active); in [7], 13.2 µM (active). Further, the Potency entry in experiment [5] was “inactive”.
Consider `CN(C)c1ccc2nc3ccc(=[N+](C)C)cc-3sc2c1`, for which the Potency in experiment [1] was 5.26 µM (active); in [2], 1.32 µM (active); in experiment [3] it was 1.32 µM (active); in experiment [9], 1.48 µM (active); in experiment [4], 3.72 µM (active); in experiment [5] it was 6.62 µM (active). Further, the Potency in experiment [7] is 2.64 µM (active).
In the case of `COc1ccc2cc([C@H](C)C(=O)O)ccc2c1`, the Potency entry in [10], in experiment [4], in experiment [5] and in experiment [6] was “inactive” each time. Besides, the Potency in experiment [9] is 23.5 µM (active).
As to `CCCCCCCCCCCCCCCCCCCCCCO`, the Potency entry in experiment [1], in experiment [2], in [4], in experiment [8], in experiment [5] and in [6] was “inactive” in each case.
On to `c1ccc2[nH]c(-c3cscn3)nc2c1`, for which the Potency result in experiment [1], in experiment [2], in experiment [3], in [4], in experiment [8] and in experiment [5] was “inactive” each time. In addition, the Potency entry in [7] was “inactive”.
Turning to `O=C(OC1C[C@H]2CC[C@@H](C1)[N+]21CCCC1)C(O)(c1ccccc1)c1ccccc1` (some centres not stated), the Potency result in experiment [1], in experiment [2], in [9], in experiment [4], in experiment [8] and in [5] was “inactive” throughout. Besides, the Potency result in experiment [6] and in [7] was “inactive” throughout.
Take `COc1ccccc1N1CCN(CCN(C(=O)C2CCCCC2)c2ccccn2)CC1`: the figures for the Potency in experiment [1] and in [2] were 1.48 µM (active) and 7.43 µM (active), respectively. For the same molecule, the Potency entry in [9], in experiment [5], in experiment [6] and in experiment [7] was “inactive” in each case.
In the case of `Cc1nc2n(c(=O)c1CCN1CCC(c3noc4cc(F)ccc34)CC1)CCCC2`, the Potency entry in [1], in [2], in [4], in experiment [5], in [6] and in [7] was “inactive” each time. Besides, the Potency in experiment [3] was 7.43 µM (active).
`COc1cc(Nc2c(C#N)cnc3cc(OCCCN4CCN(C)CC4)c(OC)cc23)c(Cl)cc1Cl`: the Potency was 1.32 µM (active) in experiment [1]; 2.96 µM (active) in experiment [2]; 1.05 µM (active) in experiment [3]; 0.526 µM (active) in experiment [9]; 3.72 µM (active) in [4]; 18.7 µM (active) in [7].
As to `Cc1cc(C2CCCCC2)n(O)c(=O)c1`, the Potency in experiment [1] is 8.33 µM (active); in experiment [2] it was 8.33 µM (active); in [3], 8.33 µM (active); in [4], 8.33 µM (active); in experiment [8] it was 8.33 µM (active); in [7], 5.26 µM (active).
Take `O=C(O)c1cn(-c2ccc(F)cc2)c2cc(N3CCNCC3)c(F)cc2c1=O`: the Potency result in experiment [1], in experiment [2], in experiment [9], in experiment [4], in experiment [5] and in experiment [6] was “inactive” each time. Also, in experiment [7], the Potency result was “inactive”.
Turning to `CCN(CC)CCOc1ccc(Cc2ccccc2)cc1`, the Potency result in [1], in experiment [2], in experiment [9], in [4] and in experiment [6] was “inactive” in each case.
For `COC(=O)N[C@H](C(=O)N[C@@H](Cc1ccccc1)[C@@H](O)CN(Cc1ccc(-c2ccccn2)cc1)NC(=O)[C@@H](NC(=O)OC)C(C)(C)C)C(C)(C)C`, the Potency entry in experiment [10], in experiment [4], in experiment [5] and in experiment [6] was “inactive” in each case. Besides, in [8], the Potency was 9.35 µM (active).
For `O=C1NC(=O)C(c2ccccc2[N+](=O)[O-])=C1Nc1ccc(O)c(Cl)c1`, the values for the Potency in experiment [1], in experiment [2] and in [8] were 6.62 µM (active), 8.33 µM (active) and 18.7 µM (active), respectively. In addition, the Potency result in experiment [9] and in [6] was “inactive” throughout.
On to `COCCCN1CCC(NC(=O)c2cc(Cl)c(N)c3c2OCC3)CC1`, for which the Potency entry in experiment [10] was “inactive”. Besides, the Potency in experiment [3] is 18.7 µM (active); in experiment [5] it was 18.7 µM (active); in experiment [7], 23.5 µM (active).
Take `O=C(O)c1cc(=O)c2c(OCC(O)COc3cccc4oc(C(=O)O)cc(=O)c34)cccc2o1`: the Potency entry in experiment [1], in experiment [2], in experiment [4], in [8], in experiment [6] and in experiment [7] was “inactive” throughout. The Potency in experiment [3] was 5.26 µM (active).
Consider `Clc1ccc(C(Cn2ccnc2)OCc2c(Cl)cccc2Cl)c(Cl)c1` (configuration not stated), for which the Potency in experiment [1] is 26.4 µM (active); in [2] it was 20.9 µM (active).
On to `COc1ccc(C2(C#N)CCC(C(=O)O)CC2)cc1OC1CCCC1` (configuration not stated), for which the Potency entry in experiment [10], in [4], in experiment [5], in experiment [6] and in experiment [7] was “inactive” throughout.
